# PubChem BioAssay AID588492 (Sanford-Burnham Center for Chemical Genomics, 2011)
# About 2,300 (0.64%) of roughly 360,000 compounds were called active. The sample as a whole holds a higher share of actives than the screen did. A number with no mark means an inactive call.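 How the source made its calls: active means compounds giving at least 50% protection of heart cells from peroxide-induced death in the single-dose screen, raw or plate-pattern-corrected value; inactive means the rest.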
# Experiment: H9c2 cardiomyocyte survival under peroxide injury – uHTS, H9c2 cells, ATPLite luminescence, primary screen (AID 588492);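 further: 0% = DMSO wells with peroxide and 100% = DMSO wells without peroxide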
# Conditions: H9c2 cardiomyocytes, 2 h, at 20 µM, hits give high values
row,Compound,protection from H2O2 cell death
1,Cc1ccc(CNS(=O)(=O)c2ccc3c(c2)N(C)CCO3)cc1,-9.1%
2,CC(C)C1N=C2c3ccccc3N=C(SCC(=O)c3ccc(O)c(O)c3)N2C1=O (stereo unspecified),96.8% (active)
3,COc1ccc(C(=O)CSc2nnc(NC(=O)C3CC(=O)N(c4cccc(OC)c4)C3)s2)cc1 (stereo unspecified),-1.6%
4,CCC1(CC)NC(=O)N(CC(=O)OCC(=O)Nc2ccc(C(F)(F)F)cc2)C1=O,4.8%
5,Cc1ccc(S(=O)(=O)N2CCCCC2)cc1NC(=O)c1cccnc1,12%
6,CCn1cc(C(=O)N[C@@H](C)C(=O)NCCO)c(=O)c2cc3c(cc21)OCO3,3%
7,CC(C)=CCc1c(O)c(CC=C(C)C)c2occ(-c3ccc(O)cc3)c(=O)c2c1O,-14.3%
8,Cc1ccc(-c2csc(NC(=O)Cn3[nH]c(=O)c4ccccc4c3=O)n2)cc1,52% (active)
9,CCN(CC(=O)NC(=O)NCc1ccccc1)Cc1nc2ccccc2c(=O)[nH]1,7.1%
10,CC(C)(C)OC(=O)C[C@@H]1C/C=C\C[C@@H](CC(=O)N[C@H](CO)Cc2ccccc2)C(=O)NC[C@@H](c2ccccc2)OC1=O,51.6% (active)
11,COc1ccccc1OCCn1c(SCC(N)=O)nc2ccccc21,3.9%
12,COc1ccc(S(=O)(=O)N(CC(=O)N/N=C/c2ccc(C(=O)O)cc2)Cc2ccccc2)cc1OC,-0.7%
13,CN(C(=O)c1ccccn1)c1nnc(-c2ccccn2)s1,-5.5%
14,[O-][n+]1ccc(OCc2ccccc2)cc1,-5.2%
15,COC(=O)c1cc(CNC(=O)CC(C)c2ccccc2)ccc1OC (stereo unspecified),9.7%
16,C/C(=N/Nc1nc(-c2ccccc2)c(CC(=O)O)s1)c1ccccc1,-8.5%
17,COc1cc2[nH]c(O)c(C=O)c2cc1OC,4.5%
18,Cc1ccc(O)c(/C=N/NC(=O)COc2ccc3c(C)cc(=O)oc3c2)c1,38.5%
19,Cn1c(SCC(=O)N/N=C/c2ccc(O)c(O)c2)nc2ccccc21,70.9% (active)
20,Cc1nc2c(OCc3ccc(Cl)cc3)cccn2c1N(C)Cc1cccs1,-9.7%
21,CNc1nnc(-c2ccco2)s1,3.7%
22,CCn1c(SC(C)C(=O)Nc2ccc(N3CCOCC3)cc2)nnc1-c1ccco1 (stereo unspecified),-3.9%
23,Cc1ccc(OCC(=O)Nc2ccc3oc(=O)ccc3c2)cc1C,0.6%

row,Compound,protection from H2O2 cell death
1,O=C(COc1ccccc1O)NC1CCCC1,-0.6%
2,COc1ccc(N2CCN(C(=O)COc3ccc4c(C)cc(=O)oc4c3)CC2)cc1,19.4%
3,C/C(=N\NS(=O)(=O)c1ccccc1)c1c(O)cc(C)oc1=O,-1%
4,COc1ccc(OC)c(Nc2nc(-c3ccc(O)c(O)c3)cs2)c1,52% (active)
5,CCC(CC)C(=O)Nc1c2c(nn1-c1ccc(C)cc1)CS(=O)(=O)C2,-4.5%
6,C[C@H](O)[C@@H]1C(=O)N2CCc3c([nH]c4ccccc34)[C@@H]2C[C@@H]1N(C)C(=O)Nc1ccc(F)cc1,-2.1%
7,COC(=O)NNC(=O)C1CCC(C)CC1 (stereo unspecified),-10%
8,O=C(NCC(=O)N(CC1CCCO1)C(C(=O)NC1CCCCC1)c1ccccc1)c1ccco1 (stereo unspecified),2.8%
9,COc1ccc(S(=O)(=O)NCCc2cc3ccc(C)c(C)c3[nH]c2=O)cc1,-9.7%
10,COc1ccc(S(=O)(=O)N2CCN(CC(=O)NCC3(N4CCOCC4)CCCCC3)CC2)cc1,3%
11,O=C(COc1nsnc1N1CCOCC1)Nc1ccccc1Cl,1.1%
12,O=C(COC(=O)Cn1cnc2ccccc21)Nc1cccc2c1C(=O)c1ccccc1C2=O,59.5% (active)
13,Cc1nccn1-c1ccc(NC(=O)[C@H]2O[C@@H](n3cnc4c(N)ncnc43)[C@H](O)[C@@H]2O)cc1,4.5%
14,c1ccc(-c2cn3c(n2)CCc2ccc4cccnc4c2-3)cc1,61.6% (active)
15,Cc1nonc1OCCn1nnnc1N,-1.7%
16,CC(=O)c1cccc(-c2cnc3c(NC=O)cc(-c4ccccc4Oc4ccccc4)cn23)c1,-13.2%
17,CC(=O)c1c(C)[nH]c(C(=O)OCC(=O)Nc2sc3c(c2C#N)CCCC3)c1C,-12.2%
18,CCOc1cc(NS(=O)(=O)c2ccc(OC)cc2)c(OCC)cc1NC(C)=O,-4%
19,Cc1cc(NC(=O)C(C)N2C(=O)c3ccccc3S2(=O)=O)no1 (stereo unspecified),6.5%
20,COc1ccc(-c2cc(NC=O)c3ncc(-c4ccccc4)n3c2)cc1OC,74.5% (active)
21,COC(=O)CN(c1cccc(C(C)=O)c1)S(C)(=O)=O,-1%
22,O=C(NCC(O)c1nc2ccccc2[nH]1)c1ccc(Br)cc1 (stereo unspecified),-3.3%
23,COc1ccc(CN2CCC(c3nc4ccc(Cl)cc4[nH]3)CC2)cc1,-3.8%
